From the supplement of paper PMC5940239

tested on: Madurella mycetomatis MM55; assay: percent growth relative to solvent control; higher = less inhibition, active = 20 or less; details: 100 µM; 7 days

Row | Compound | percent growth
1 | Nc1cccnc1Nc1ccc(Cl)cc1 | 80.6% (inactive)
2 | CNC(=O)c1cc(S(=O)(=O)N2CCN(c3ccccn3)CC2)cs1 | 143% (inactive)
3 | O=C1[C@@H](Oc2ccccc2)[C@@H](c2ccc(Cl)cc2)N1CCn1cnc2c(NCc3ccccc3)ncnc21 | 98.5% (inactive)
4 | Nc1ncnc2c1c(Cc1cccc3ccccc13)nn2CC1CCNCC1 | 132% (inactive)
5 | FC(F)(F)c1nnc2ccc(Cl)nn12 | 116% (inactive)
6 | COc1nc2ccc(Br)cc2cc1[C@@H](c1ccccc1)[C@@](O)(CCN(C)C)c1cccc2ccccc12 | 100% (inactive)
7 | CCCCS(=O)(=O)Nc1ccc2cnn(C)c2c1 | 106% (inactive)
8 | CCS(=O)(=O)N(Cc1ccco1)Cc1cc2ccc(C)cc2nc1O | 85% (inactive)
9 | CC1CS(=O)(=O)CCN1/N=C/c1ccc([N+](=O)[O-])o1 (stereo not drawn) | 96.8% (inactive)
10 | CC(C)(C)OC(=O)N1CCN(c2cc(-c3ccc(Oc4ccccc4)cc3)n[nH]2)CC1 | 112% (inactive)
11 | CCc1ccccc1-n1c(C)cn2c3c(=O)n(C(C(=O)OC)C(C)C)c(=O)n(C)c3nc12 (stereo not drawn) | 79.9% (inactive)
12 | Cc1cc(Nc2ccncc2)n2nc(C)c(-c3ccccc3Cl)c2n1 | 103% (inactive)
13 | O=C(NCc1ccco1)N1CCN(Cc2ccc(Cl)s2)CC1 | 90.6% (inactive)
14 | CCc1cc(=O)n(C)c(SC(C)C(=O)Nc2ccc(F)cc2)n1 (stereo not drawn) | 61.1% (inactive)
15 | Clc1cccc(CO[C@H]2CCc3ccccc3[C@@H]2n2ccnn2)c1 | 64.8% (inactive)
16 | Nc1nc(N)c2c3c(sc2n1)CN(Cc1ccccc1)CC3 | 88% (inactive)
17 | CCN(CC)S(=O)(=O)c1ccc(Cl)c(C(=O)Nc2ccc3nc(C)sc3c2)c1 | 119% (inactive)
18 | COc1ccc2nc(C)cc(OCC(=O)NCc3ccccc3)c2c1 | 83.4% (inactive)
19 | Cc1ccc2[nH]c3c(NCCN(C)C)ncnc3c2c1 | 94.1% (inactive)

Row | Compound | percent growth
20 | Cc1ccc2oc(-c3cc(NC(=O)Cc4ccccc4)ccc3Cl)nc2c1 | 96% (inactive)
21 | COc1ccc(Cl)cc1NC(=O)CN(C)C(=O)c1cnn(-c2ccccc2)n1 | 30.8% (inactive)
22 | COc1cc(NC(=O)Cc2nn(C)c(=O)c3ccccc23)ccc1Cl | 116% (inactive)
23 | Cc1ccc(NC(=O)c2cc(S(=O)(=O)NC(C)(C)C)ccc2C)nc1 | 78.4% (inactive)
24 | CCOc1ccccc1C(=O)Nc1cccc(-c2nc3ncccn3c2C)c1 | 97.2% (inactive)
25 | O=C(Nc1ccc2c(c1)B(O)OC2)c1ccccc1C(F)(F)F | 150% (inactive)
26 | Cc1ccc(S(=O)(=O)n2cc(-c3ccnc(N)c3)c3cc(Br)cnc32)cc1 | 25.4% (inactive)
27 | CCNC(=O)C(C)Nc1nc(-c2cccnc2)nc2sc(C)c(C)c12 (stereo not drawn) | 90.4% (inactive)
28 | COc1ccc(N(CCc2cccc(C)n2)C(=O)C2CCCCC2)cc1 | 28% (inactive)
29 | CC(C)(C)c1cc(C(=O)N2CCN(c3nccnc3C#N)CC2)n(Cc2ccccc2)n1 | 56.8% (inactive)
30 | OCCc1ccc(Nc2nccc(-c3nnc4ccccn34)n2)cc1 | 88.7% (inactive)
31 | Nc1ncnc2[nH]nc(Cc3cccc4ccccc34)c12 | 118% (inactive)
32 | O=C(Nc1cnc2ccccc2c1)c1cccc(-n2cnnn2)c1 | 94.2% (inactive)
33 | CC(C)c1ncc(-c2ccncc2)c([C@H]2CC[C@H](CNC(=O)c3cccnc3)CC2)n1 | 114% (inactive)
34 | COc1cc(C(F)(F)F)nc2ccc(C)c(N)c12 | 77.1% (inactive)
35 | O=C(NC1CC1)c1ccc(CSCc2ccccc2Cl)o1 | 41.5% (inactive)
36 | Cc1nnc(NC(=O)c2cn(-c3ccccc3)nc2-c2ccccc2C)o1 | 92.6% (inactive)
37 | CC1=Nc2ccc(Cl)cc2C(c2ccccc2)N1CCNC(=O)CN(C)C (stereo not drawn) | 106% (inactive)
38 | CS(=O)(=O)N1CCC(CCn2nc(Cc3cccc4ccccc34)c3c(N)ncnc32)CC1 | 81.9% (inactive)
